This is one part of a sample in which hits are shown more often than they occur.
IL-1B inflam inh – qHTS for Inhibitors of Inflammasome Signaling: IL-1-beta AlphaLISA Primary Screen; THP-1 LPS/ATP IL-1B secretion, AlphaLISA, 16 h; stronger effect = lower value; activity change, % at 57.5 µM; actives 4.7% (n = 360,000); in the data active = activity change below about -50%; inconclusive = mostly about -30% to -49%
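THP-1 cells pretreated 1 hr with compounds (up to 57.5 uM final), then stimulated with LPS (250 ng/mL final) plus ATP (1.25 mM final); secreted IL-1B measured by AlphaLISA after 16 hr, decreased signal indicating inhibition.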
HT1080-NT tox – qHTS for induction of synthetic lethality in tumor cells producing 2HG: qHTS for the HT-1080-NT fibrosarcoma cell line; AID 686970, 2013; Potency, µM (top dose mostly 46.1 µM), for inactives: top-dose activity, negative = less viability, most hits filed as cytotoxic; actives 1.6% (n = 360,000); HT-1080-NT fibrosarcoma viability, CellTiter-Glo ATP luminescence, 48 h;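 also: NT is the 2HG producing partner of a matched IDH1 knockdown line; potency is read from the fitted curve at half-maximal effect; 0% = DMSO-treated cells and -100% = media-only wells without cells; nearly all actives have a fitted effect of over 55% in size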
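A 48-hour cytotoxicity screen used HT-1080-NT cells plated 2 hours before compound delivery. ATP-based CellTiter-Glo luminescence measured viability, normalized to DMSO and no-cell controls.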
HT1080 IDH1KD tx – qHTS for induction of synthetic lethality in tumor cells producing 2HG: qHTS for the HT-1080-IDH1KD cell line | HT-1080 IDH1 knockdown viability, ATP luminescence, 48 h | Potency, µM (titrated, usually from 46.1 µM), for the others: at the top dose activity, negative = toxicity, hits mostly cytotoxic | actives 2% (n = 360,000);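 also: potency is read from the fitted curve at half-maximal effect; 0% = DMSO wells and -100% = cell-free medium wells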
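In this qHTS, HT-1080 cells depleted of IDH1 are exposed for 48 h at 37 °C to compound titrations. Toxicity is scored from CellTiter-Glo luminescence, with DMSO as full viability and medium alone as none.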
TDP1 cell CPT – qHTS for Inhibitors of human tyrosyl-DNA phosphodiesterase 1 (TDP1): qHTS in cells in presence of CPT; chicken DT40 Tdp1-/-;hTDP1 cells + 20 nM CPT, ATP luminescence, 48 h; Potency, µM (titrated, usually from 46.2 µM), for the others: at the top dose activity change, negative = growth inhibition, hits mostly inhibitors; actives 12% (n = 420,000); AID 686979, 2013; also: potency is read from the fitted curve at half-maximal effect; nearly all actives have a fitted effect of over 55% in size
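Chicken DT40 Tdp1-/- cells stably complemented with human TDP1 were seeded at 400 cells/well in medium containing 20 nM camptothecin, exposed to pin-transferred compounds, and grown at 37 °C for at least 48 hr. Viability was read as ATP luminescence.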
TDP1 cell noCPT – qHTS for Inhibitors of human tyrosyl-DNA phosphodiesterase 1 (TDP1): qHTS in cells in absence of CPT | DT40 Tdp1-/- hTDP1 cells, no CPT, ATP luminescence, 48 h | Potency, µM (titrated, usually from 46.2 µM), without a hit: at the highest dose activity change, negative = growth inhibition, hits mostly inhibitors | actives 15% (n = 420,000) | AID 686978, 2013; also: potency is read from the fitted curve at half-maximal effect; nearly all actives have a fitted effect of over 55% in size
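Cells were dispensed at 400 per well, compounds added by pin tool, plates incubated ≥48 hr at 37 °C, then CellTiter-Glo added for 30 min at room temperature before luminescence reading. Line: DT40 Tdp1-/- complemented with hTDP1; camptothecin omitted.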
ALOX12 inh – Primary qHTS assay for inhibitors of human arachidonate 12S-lipoxygenase (ALOX12): Round 2. Polyunsaturated fatty acid lipoxygenase ALOX12 (Homo sapiens), P18054. purified 12hLO, xylenol orange hydroperoxide absorbance. Potency, µM (doses to about 108 µM), for the others: top-dose activity change, negative = inhibition, most hits filed as inhibitors. actives 1.1% (n = 580,000); also: potency is read from the fitted curve at half-maximal effect
Target sequence (P18054 whole entry, looked up): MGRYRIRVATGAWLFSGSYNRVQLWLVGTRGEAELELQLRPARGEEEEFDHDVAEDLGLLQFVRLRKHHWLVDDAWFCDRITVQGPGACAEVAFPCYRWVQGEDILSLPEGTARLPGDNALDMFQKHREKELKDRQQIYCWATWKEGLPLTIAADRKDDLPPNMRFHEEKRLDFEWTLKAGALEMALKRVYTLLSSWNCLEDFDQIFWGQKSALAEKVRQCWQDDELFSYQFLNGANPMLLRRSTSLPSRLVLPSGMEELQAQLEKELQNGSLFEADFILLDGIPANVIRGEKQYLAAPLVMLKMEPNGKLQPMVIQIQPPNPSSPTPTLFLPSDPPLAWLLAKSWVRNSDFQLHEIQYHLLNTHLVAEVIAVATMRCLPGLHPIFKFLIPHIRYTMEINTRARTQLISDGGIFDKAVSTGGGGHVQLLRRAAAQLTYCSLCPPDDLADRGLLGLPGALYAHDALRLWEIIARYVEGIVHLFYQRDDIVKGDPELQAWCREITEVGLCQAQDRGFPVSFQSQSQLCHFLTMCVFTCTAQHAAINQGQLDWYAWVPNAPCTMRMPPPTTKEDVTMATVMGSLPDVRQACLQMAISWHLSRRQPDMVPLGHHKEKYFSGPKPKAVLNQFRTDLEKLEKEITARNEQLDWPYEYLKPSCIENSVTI
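Purified human 12hLO at 150 nM in 25 mM Hepes, 0.01% Triton X-100, pH 7.0, preincubated 15 min at room temperature with compound. Reaction started with 40 uM arachidonic acid, 30 min at room temperature. Hydroperoxide measured by Fe-xylenol orange, 573/405 nm absorbance ratio.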
* hit, by the source's call; ? = inconclusive; . = no result given; [ ] = remark or other dose. Unless noted, calls follow the shape of the dose curve; as a rule, active = well fitted curve in the direction sought with a large enough effect; inconclusive = small, poorly fitted or top-dose-only effect, or another doubt; inactive = no such curve, though single readings can be large; an effect the other way counts as inactive or inconclusive. Unless noted, % is scaled to controls: 0 for no effect and ±100 for the full control effect.

SMILES	IL-1B inflam inh	HT1080-NT tox	HT1080 IDH1KD tx	TDP1 cell CPT	TDP1 cell noCPT	ALOX12 inh
CC(=O)N1CCC2(CC1)CCN(c1ccc(-c3ccccc3)cc1)CC2	.	.	.	10.3µM*	8.2µM*	?
CCN(Cc1nc2ccccc2c(=O)[nH]1)C(=O)c1cccc(OCc2c(C)noc2C)c1	23.5	?	?	?	16.4µM*	17.5%
CN(C)c1cccc(C(=O)OCC(=O)N(C)c2ccccc2)c1	-2.0	-1.2%	10.0%	-21.3%	-19.5%	-6.7%
COc1cc(OC)cc(-c2nnc(NC(=O)Cc3ccc(F)cc3)o2)c1	13.1	-12.7%	-3.6%	1.46µM*	2.59µM*	0.1%
CCN(Cc1cc2ccccc2[nH]c1=O)S(C)(=O)=O	.	.	.	.	.	1.8%
COCC(=O)N1CCC2(CC1)CN(c1ccc(-c3ccccc3)cc1)C2	.	.	.	8.2µM*	5.8µM*	4.9%[57.4 µM]
Cc1cccc(N2CCN(S(=O)(=O)c3ccc(-c4cnc(C5CC5)o4)cc3)CC2)c1C	.	.	.	18.4µM*	13µM*	?
COCCN1CCN(c2c(C)c(C)nc3cc(-c4cccc(OC)c4)nn23)CC1	-3.4	-17.6%	-7.6%	?	?	5.1%
Cc1cc(C)c(Cn2c(=O)n(CCCC(=O)NCc3ccco3)c(=O)c3ccccc32)c(C)c1	0.0	12.6%	10.6%	?	18.4µM*	0.0%
Cc1cc(NC(=S)N(Cc2ccc(Cl)cc2)Cc2ccc(C(=O)O)cc2)ccc1Cl	0.0	-9.0%	-8.8%	-0.3%	5.8%	39.8µM*
CCC(c1nnnn1CC1CCCO1)N(CCCO)Cc1cc2cccc(C)c2[nH]c1=O (stereo unspecified)	25.4	-6.6%	-0.7%	?	-19.8%	-9.7%
Cc1cc(=O)oc2cc(OCC3CC(c4ccc(Cl)cc4)=NO3)ccc12 (stereo unspecified)	45.8	15.6%	10.8%	28.2µM*	?	-2.5%
COc1cc(NC(=O)c2cc(-c3ccccc3Cl)on2)cc(OC)c1OC	-81.3*	?	?	2.91µM*	2.91µM*	-8.0%
Cc1cnc(C(=O)NCc2ccc(C)s2)cn1	.	.	.	.	.	-2.6%
COc1ccc(/C=C2\Oc3cc(OC(=O)c4ccc(C(C)(C)C)cc4)ccc3C2=O)c(OC)c1OC	.	.	.	.	.	0.4%
CN1CCCN(C(=O)[C@@H]2C[C@@H](Sc3nc4ccccc4[nH]3)CN2Cc2ccc(-c3ccccc3)cc2)CC1	.	.	.	9.6%[9.04 µM]	?	?
Cc1nc(N2CCN(C)CC2)c2c(C)c(C(=O)Nc3ccc(C)c(F)c3)sc2n1	-59.8*	-4.9%[9.24 µM]	14.1µM*	16.4µM*	?	24.7%
Cc1cccc(NC(=O)c2ccc([N+](=O)[O-])cc2Cl)n1	-4.2	12.7%	15.7%	?	?	-20.3%
CC(C)CN(C)C(=O)CCc1nnc(Cc2ccc(-c3ccccc3)cc2)o1	11.8	-15.7%	-4.7%	?	11.6µM*	-0.6%
O=C(CCc1cc2ccccc2[nH]c1=O)NCc1ccco1	.	.	.	.	.	28.0%
CCOC(=O)c1c(C)c(C(=O)Nc2ccc3c(c2)OCO3)c(C)n1C	0.0	15.6%	2.6%	0.6%	-4.1%	13.8%
Cc1ccc2c(CNCCc3ccccc3)c(C(=O)O)n(Cc3ccccc3C)c2c1	.	.	.	?	?	-1.6%
COc1cccc(N2CCN(CC(=O)c3c[nH]c4ccc(OC)cc34)CC2C)c1 (stereo unspecified)	-1.9	?	?	20.6µM*	20.6µM*	?
S=C1NC2=C(CCCC2=C2SCCCS2)C(c2ccccc2)N1 (stereo unspecified)	-5.4	-0.1%	12.0%	?	?	14.1µM*
COCCC(=O)N[C@H]1CC[C@]2(C)CCC([C@H](C)C(=O)N(C)Cc3ccccc3)[C@H](O)[C@H]2[C@@H]1C (stereo partly specified)	.	.	.	.	.	-1.6%
SMILES	IL-1B inflam inh	HT1080-NT tox	HT1080 IDH1KD tx	TDP1 cell CPT	TDP1 cell noCPT	ALOX12 inh
CCCC(=O)N(C1CC(C)C(C#N)(C#N)C1(C#N)C#N)N(C)C (stereo unspecified)	-100.7*	?	?	1.3µM*	2.31µM*	0.0%
O=C(CC1CCCCC1)N1CCC(c2noc(COc3ccc(F)cc3)n2)CC1	.	.	.	.	.	14.6%
CC(=O)c1cccc(NC(=O)Cc2c(C)c3ccc(O)cc3oc2=O)c1	.	.	.	.	.	1.6%
COc1ccc(-n2nc(C3CCCN(C(=O)c4cccc(Cl)c4)C3)[nH]c2=O)cc1 (stereo unspecified)	.	.	.	.	.	32.7%
CC(C)N1CCc2c(sc(NC(=O)c3ccc(S(=O)(=O)N(C)C4CCCCC4)cc3)c2C(N)=O)C1	.	.	.	?	18.4µM*	?
CC(=O)N1c2ccc(S(=O)(=O)N3CCC(C(=O)Nc4ccc(C)cn4)CC3)cc2CC1C (stereo unspecified)	-18.9	-5.1%	-9.3%	?	?	?
COc1ccc(NC(=O)Cn2ccc3cc(Cl)ccc32)c(OC)c1	.	.	.	.	.	10.8%
COc1ccc(-c2csc(C(NC(C)=O)c3cccc(F)c3)n2)cn1 (stereo unspecified)	-16.1	19.1%	28.6%	14.6µM*	?	?
COc1ccccc1CNc1cc(-c2ccoc2)ncn1	.	.	.	3.6%	-19.3%	?
Cn1cc(CNCC2(COc3ccc(C(F)(F)F)cn3)C[C@@H](O)[C@@H](O)C2)cn1 (stereo partly specified)	.	.	.	.	.	17.8µM*
Oc1ccc(-c2[nH]ncc2-c2ccc(Cl)cc2)c(O)c1	-7.5	-12.8%	-20.5%	-15.3%	?	?
COc1ccc(CCNC(=O)CCCCCNc2nc(=S)[nH]c3ccccc23)cc1OC	-8.6	-3.2%	-5.0%	?	18.4µM*	-4.7%
Cc1ccc(NC(=O)c2cc(S(=O)(=O)N(C)C3CCCCC3)ccc2F)cc1C	.	.	.	18.4µM*	18.4µM*	4.0%
Cc1nc2ccccc2nc1N/N=C/c1ccc(O)cc1	5.1	1.9%	4.8%	-3.4%	-0.3%	-21.6%

Screening results from PubChem BioAssay.
